Test results reported in PubChem BioAssay (EPA / NIEHS).
Activity calls are given as the source filed them. How the source made its calls: active means hit-call score of the fitted dose curve at least 0.9, where 1 is the maximum; inactive means score below 0.9.

Experiments:
Details in all cases: mRNA level, 48 h; actives raise or lower the signal
[1] = read-out: Insulin Like Growth Factor 1 (IGF1), IGF1 (gene 3479); experiment: LTEA_HepaRG_IGF1: Life Technologies and Expression Analysis (LTEA) Assay for Insulin Like Growth Factor 1 (IGF1) using HepaRG (AID 2283506)
In short: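 Differentiated human HepaRG cells were dosed for 48 h in serum-free induction medium with 0.5% DMSO, eight half-log concentrations up to 100 uM, in duplicate. IGF1 mRNA was quantified by qRT-PCR normalized to ACTB, GAPDH, POLR2A; bidirectional fitting versus DMSO.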

[2] = read-out: Intercellular Adhesion Molecule 1 (ICAM1), ICAM1 (gene 3383); experiment: LTEA_HepaRG_ICAM1: Life Technologies and Expression Analysis (LTEA) Assay for Intercellular Adhesion Molecule 1 (ICAM1) using HepaRG (AID 2283507)
In short: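 HepaRG, 48 h exposure, 8-pt half-log series from 100 uM, 0.5% DMSO vehicle, duplicates. Readout: TaqMan qRT-PCR mRNA, housekeeping-normalized (ACTB/GAPDH/POLR2A). Bidirectional curve fit vs DMSO baseline.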

[3] = read-out: Interleukin 6 (IL6), IL6 (gene 3569); experiment: LTEA_HepaRG_IL6: Life Technologies and Expression Analysis (LTEA) Assay for Interleukin 6 (IL6) using HepaRG (AID 2283509)
In short: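 HepaRG cells exposed in duplicate for 48 h to eight half-log concentrations, top 100 uM, in 0.5% DMSO serum-free induction medium. mRNA measured by qRT-PCR, normalized to ACTB, GAPDH and POLR2A. Bidirectional fit versus DMSO.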

[4] = read-out: Interleukin 6 Receptor (IL6R), IL6R (gene 3570); experiment: LTEA_HepaRG_IL6R: Life Technologies and Expression Analysis (LTEA) Assay for Interleukin 6 Receptor (IL6R) using HepaRG (AID 2283510)
In short: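 Differentiated human HepaRG cells, plated 48 h then switched to serum-free induction medium, were dosed in duplicate for 48 h at eight half-log concentrations up to 100 uM in 0.5% DMSO. IL6R mRNA quantified by qRT-PCR, normalized to ACTB/GAPDH/POLR2A; bidirectional fit versus DMSO.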

[5] = read-out: Potassium channel subfamily K member 1 (KCNK1), KCNK1 (gene 3775); experiment: LTEA_HepaRG_KCNK1: Life Technologies and Expression Analysis (LTEA) Assay for Potassium channel subfamily K member 1 (KCNK1) using HepaRG (AID 2283511)
In short: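 Differentiated HepaRG cells, 48 h exposure in serum-free induction medium with 0.5% DMSO; 8 concentrations, half-log from 100 uM, duplicate. KCNK1 mRNA by qRT-PCR, normalized to ACTB, GAPDH, POLR2A; bidirectional fit vs DMSO.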

[6] = read-out: Keratin 19 (KRT19), KRT19 (gene 3880); experiment: LTEA_HepaRG_KRT19: Life Technologies and Expression Analysis (LTEA) Assay for Keratin 19 (KRT19) using HepaRG (AID 2283512)
In short: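 HepaRG, 48 h chemical exposure, 8-pt half-log CRC from 100 uM, 0.5% DMSO vehicle, duplicates. Readout: TaqMan qRT-PCR of KRT19 mRNA, housekeeping-normalized (ACTB/GAPDH/POLR2A). Bidirectional fit vs DMSO baseline.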

[7] = read-out: JUN Transcription Factor, JUN (gene 3725); experiment: LTEA_HepaRG_JUN: Life Technologies and Expression Analysis (LTEA) Assay for JUN Transcription Factor using HepaRG (AID 2283513)
In short: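 Differentiated HepaRG cells were exposed to chemicals for 48 h in serum-free induction medium, 8 concentrations from 100 uM in half-log steps, 0.5% DMSO vehicle, in duplicate. JUN mRNA was quantified by TaqMan qRT-PCR, normalized to ACTB, GAPDH, POLR2A.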

[8] = read-out: Lipase C (LIPC), LIPC (gene 3990); experiment: LTEA_HepaRG_LIPC: Life Technologies and Expression Analysis (LTEA) Assay for Lipase C (LIPC) using HepaRG (AID 2283514)
In short: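 HepaRG cells, 48 h after plating, treated in duplicate for 48 h in serum-free induction medium over 8 half-log concentrations from 100 uM, 0.5% DMSO. LIPC mRNA by TaqMan qRT-PCR normalized to ACTB/GAPDH/POLR2A; bidirectional fit versus DMSO.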

[9] = read-out: Lipoprotein lipase (LPL), LPL (gene 4023); experiment: LTEA_HepaRG_LPL: Life Technologies and Expression Analysis (LTEA) Assay for Lipoprotein lipase (LPL) using HepaRG (AID 2283515)
In short: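 Differentiated HepaRG cells, plated 48 h, then exposed 48 h in serum-free induction medium to 8 concentrations (top 100 uM, half-log steps) in 0.5% DMSO, duplicate. LPL mRNA measured by qRT-PCR, normalized to ACTB, GAPDH and POLR2A.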

[10] = read-out: MicroRNA 122 (MIR122), gene 406906; experiment: LTEA_HepaRG_MIR122: Life Technologies and Expression Analysis (LTEA) Assay for MicroRNA 122 (MIR122) using HepaRG (AID 2283516); further: the transcript read is the microRNA miR-122
In short: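 Differentiated human HepaRG cells were exposed 48 h in serum-free induction medium to eight half-log concentrations (top 100 uM, 0.5% DMSO). Transcript level was measured by TaqMan qRT-PCR, normalized to ACTB, GAPDH and POLR2A, and fitted bidirectionally versus DMSO.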

[11] = read-out: matrix metalloproteinase-10 (MMP10), MMP10 (gene 4319); experiment: LTEA_HepaRG_MMP10: Life Technologies and Expression Analysis (LTEA) Assay for matrix metalloproteinase-10 (MMP10) using HepaRG (AID 2283517)
In short: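 Differentiated HepaRG cells in serum-free induction medium exposed 48 h in duplicate to 8-point half-log series up to 100 uM in 0.5% DMSO. mRNA quantified by qRT-PCR, normalised to ACTB, GAPDH, POLR2A; bidirectional fit versus DMSO.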

[12] = read-out: MYC, MYC (gene 4609); experiment: LTEA_HepaRG_MYC: Life Technologies and Expression Analysis (LTEA) Assay for MYC using HepaRG (AID 2283518)
In short: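 qRT-PCR read-out of MYC transcript (Fluidigm TaqMan, housekeeping-normalized) after 48 h chemical exposure of HepaRG cells; eight concentrations, top 100 uM, half-log steps. Bidirectional curve fitting against 0.5% DMSO vehicle baseline.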

[13] = read-out: matrix metalloproteinase-3 (MMP3), MMP3 (gene 4314); experiment: LTEA_HepaRG_MMP3: Life Technologies and Expression Analysis (LTEA) Assay for matrix metalloproteinase-3 (MMP3) using HepaRG (AID 2283519)
In short: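 HepaRG cells (~100,000/well) in serum-free induction medium were dosed in duplicate for 48 h with an 8-point half-log series from 100 uM, 0.5% DMSO. MMP3 mRNA was quantified by Fluidigm TaqMan qRT-PCR, normalized to three housekeeping genes.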

[14] = read-out: Paternally Expressed 10 (PEG10), PEG10 (gene 23089); experiment: LTEA_HepaRG_PEG10: Life Technologies and Expression Analysis (LTEA) Assay for Paternally Expressed 10 (PEG10) using HepaRG (AID 2283520)
In short: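 Differentiated HepaRG cells, plated 48 h then switched to serum-free induction medium, were exposed in duplicate for 48 h to eight half-log concentrations topping at 100 uM in 0.5% DMSO. PEG10 mRNA was quantified by TaqMan qRT-PCR, normalised to ACTB, GAPDH and POLR2A.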

[15] = read-out: Nuclear factor NF-kappa-B p105 subunit (Homo sapiens) (UniProt P19838); experiment: LTEA_HepaRG_NFKB1: Life Technologies and Expression Analysis (LTEA) Assay for Nuclear Factor Kappa B Subunit 1 (NFKB1) using HepaRG (AID 2283521)
In short: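 HepaRG, 48 h exposure; 8-pt half-log series from 100 uM in 0.5% DMSO; duplicates. Readout: NFKB1 mRNA by qRT-PCR (Fluidigm arrays), housekeeping-normalized. Gain/loss fit vs DMSO baseline.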

[16] = read-out: Protein phosphatase 2A (PPP2R4), PTPA (gene 5524); experiment: LTEA_HepaRG_PPP2R4: Life Technologies and Expression Analysis (LTEA) Assay for Protein phosphatase 2A (PPP2R4) using HepaRG (AID 2283522)
In short: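 Differentiated HepaRG cells in serum-free induction medium were exposed in duplicate for 48 h to eight concentrations, top 100 uM with half-log dilutions, in 0.5% DMSO. PPP2R4 mRNA was quantified by TaqMan qRT-PCR, normalized to ACTB, GAPDH and POLR2A.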

[17] = read-out: Phosphatase and tensin (PTEN), PTEN (gene 5728); experiment: LTEA_HepaRG_PTEN: Life Technologies and Expression Analysis (LTEA) Assay for Phosphatase and tensin (PTEN) using HepaRG (AID 2283523)
In short: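 HepaRG cells, 48 h after plating, exposed in duplicate for 48 h in serum-free induction medium to 8 half-log concentrations up to 100 uM (0.5% DMSO). PTEN mRNA by qRT-PCR, normalized to ACTB, GAPDH, POLR2A; bidirectional fit versus DMSO.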

[18] = read-out: solute carrier (SLC22A1), SLC22A1 (gene 6580); experiment: LTEA_HepaRG_SLC22A1: Life Technologies and Expression Analysis (LTEA) Assay for solute carrier (SLC22A1) using HepaRG (AID 2283524)
In short: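 Differentiated human HepaRG cells in serum-free induction medium, exposed 48 h in duplicate to 8-point half-log series from 100 µM top in 0.5% DMSO. SLC22A1 mRNA by TaqMan qRT-PCR normalized to ACTB, GAPDH, POLR2A; bidirectional fit versus DMSO.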

[19] = read-out: Pyruvate Dehydrogenase Kinase 4 (PDK4), PDK4 (gene 5166); experiment: LTEA_HepaRG_PDK4: Life Technologies and Expression Analysis (LTEA) Assay for Pyruvate Dehydrogenase Kinase 4 (PDK4) using HepaRG (AID 2283525)
In short: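 HepaRG cells plated 48 h, then switched to serum-free induction medium and exposed in duplicate for 48 h to 8 half-log concentrations from 100 uM in 0.5% DMSO. PDK4 mRNA measured by qRT-PCR, normalized to ACTB, GAPDH and POLR2A; bidirectional fit versus DMSO.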

[20] = read-out: Insulin-like growth factor-binding protein 1 (IGFBP1), IGFBP1 (gene 3484); experiment: LTEA_HepaRG_IGFBP1: Life Technologies and Expression Analysis (LTEA) Assay for Insulin-like growth factor-binding protein 1 (IGFBP1) using HepaRG (AID 2283508)
In short: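 qRT-PCR mRNA read-out (TaqMan, Fluidigm array), normalised to three housekeeping genes; HepaRG cells, 48 h exposure, 8-pt half-log series from 100 uM, 0.5% DMSO vehicle; bidirectional curve fit vs DMSO baseline.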

Measured: AC50

Nuclear factor NF-kappa-B p105 subunit (Homo sapiens), sequence (P19838 whole entry, looked up): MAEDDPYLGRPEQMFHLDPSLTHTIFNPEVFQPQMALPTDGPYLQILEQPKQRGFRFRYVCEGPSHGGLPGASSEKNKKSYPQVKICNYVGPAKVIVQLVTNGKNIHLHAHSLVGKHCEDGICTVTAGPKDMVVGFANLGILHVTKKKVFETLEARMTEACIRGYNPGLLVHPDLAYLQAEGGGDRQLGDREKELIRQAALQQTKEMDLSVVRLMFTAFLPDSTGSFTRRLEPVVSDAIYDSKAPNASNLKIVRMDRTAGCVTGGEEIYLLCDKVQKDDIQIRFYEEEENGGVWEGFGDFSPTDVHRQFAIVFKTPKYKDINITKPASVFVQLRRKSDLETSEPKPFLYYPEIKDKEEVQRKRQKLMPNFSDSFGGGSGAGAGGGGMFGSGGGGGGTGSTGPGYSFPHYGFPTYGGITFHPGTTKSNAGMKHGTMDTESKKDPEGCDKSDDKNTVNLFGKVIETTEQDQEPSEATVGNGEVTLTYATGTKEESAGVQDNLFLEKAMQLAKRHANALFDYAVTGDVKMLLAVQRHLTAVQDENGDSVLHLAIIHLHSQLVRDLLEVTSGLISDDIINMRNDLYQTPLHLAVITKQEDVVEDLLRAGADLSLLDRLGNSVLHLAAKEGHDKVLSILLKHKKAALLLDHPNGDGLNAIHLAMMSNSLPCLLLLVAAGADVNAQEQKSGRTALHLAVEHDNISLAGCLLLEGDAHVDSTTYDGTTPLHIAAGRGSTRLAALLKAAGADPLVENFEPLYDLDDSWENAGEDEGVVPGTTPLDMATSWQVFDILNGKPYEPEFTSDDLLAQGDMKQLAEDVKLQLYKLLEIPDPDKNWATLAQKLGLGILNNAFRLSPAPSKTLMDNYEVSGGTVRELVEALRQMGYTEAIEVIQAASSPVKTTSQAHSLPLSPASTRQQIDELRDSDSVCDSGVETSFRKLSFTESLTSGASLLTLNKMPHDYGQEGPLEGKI

Cc1ccc(N=C=O)cc1N=C=O
inactive: [1] | [4] | [5] | [7] | [13] | [15] | [16] | [17]
active: [2] 24 µM | [3] 73.5 µM | [6] 23.9 µM | [8] 50 µM | [9] 3.41 µM | [10] 50 µM | [11] 27 µM | [12] 19.3 µM | [14] 12.4 µM | [18] 30.6 µM | [19] 19.6 µM

CC(C)(C)C(O)(CCc1ccc(Cl)cc1)Cn1cncn1 (configuration not stated)
active: [1] 50 µM | [2] 50 µM | [8] 71.8 µM | [9] 74.4 µM | [10] 78.1 µM | [18] 73.2 µM | [19] 80.9 µM
not listed: [12] | [16] | [20]
inactive: all other assays above

Nc1ccc(Cl)cc1N
active: [1] 25 µM | [3] 73.4 µM | [4] 34.2 µM | [6] 33.5 µM | [8] 17.3 µM | [9] 13.2 µM | [10] 21 µM | [13] 30.1 µM | [14] 14.2 µM | [15] 12.5 µM | [16] 26.3 µM | [17] 32.6 µM | [18] 18.9 µM
inactive: [2] | [5] | [7] | [11] | [19]

c1ccc(NNc2ccccc2)cc1
not listed: [20]
inactive: all other assays above

CC(C)COC(=O)c1ccccc1C(=O)OCC(C)C
not listed: [11] | [15]
inactive: all other assays above

OCCOCCO
not listed: [11] | [15] | [16]
inactive: all other assays above

Oc1ccc2ccc3cccc4ccc1c2c34
active: [6] 8.53 µM
not listed: [20]
inactive: all other assays above
